Experimental data reported in PubChem BioAssay.
Activity calls are given as the source filed them.

Legend:
[1] = test system: Human papillomavirus type 1a protein E7 (residues 44-93); assay: small molecules binding HPV E7 44-93 – biochemical, small-molecule microarray, residues 44-93, 635 nm fluorescence, primary screen (AID 1108); settings: fluorescence 635 nm, higher = more signal;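 note: E7 fragment applied at 1 µg/mL in TBST for 1 h at 4 C; score combines spot fluorescence with its signal to noise ratio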
[2] = hepatitis C replication reporter changes, two-sided – Huh7 cells, luciferase reporter, HCV replication inhibitor project, primary screen (AID 1109); settings: Huh7 HCV replicon luciferase reporter, 48 h; higher = more signal;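 note: huh7 hepatoma cells harbouring a luciferase neomycin HCV replicon reporter; luciferase luminescence as measure of HCV replicon replication; test concentration not given here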
[3] = molecular target: Left-right determination factor 2 (Homo sapiens) (UniProt O00292); assay: small molecules binding LEFTY2 protein – biochemical, small-molecule microarray, 635 nm fluorescence scan, primary screen (AID 1110); settings: higher = more signal
[4] = molecular target: Calmodulin-1 (Homo sapiens) (UniProt P0DP23); assay: small molecules binding calmodulin-1 with EGTA – biochemical, small-molecule microarray, Cy5-labelled CALM1, profiling panel (AID 1111); settings: Cy5-CALM1 binding fluorescence, higher = more signal;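 note: labelled calmodulin applied in Tris saline Tween buffer holding calcium plus EGTA and DTT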
[5] = molecular target: Calmodulin-1 (Homo sapiens) (UniProt P0DP23); assay: small molecules binding Ca-loaded calmodulin-1 – biochemical, small-molecule microarray, Cy5-labelled CALM1, plus calcium, artefact control for SMM control-protein annotation, profiling panel (AID 1112); settings: Cy5-CALM1 binding fluorescence, higher = more signal;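 note: score merges spot fluorescence with signal to noise from triplicate slides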
[6] = probe aWnt5a binding to arrayed compounds – biochemical, biotinylated probe, 635/667 nm fluorescence, primary screen (AID 1113); settings: small-molecule microarray, higher = more signal;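 note: score merges 667 nm fluorescence intensity with signal-to-noise per printed feature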
[7] = probe aShh binding to arrayed compounds – biochemical, biotinylated probe, 635/667 nm fluorescence, primary screen (AID 1114); settings: small-molecule microarray, higher = more signal;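 note: probe is biotin-labelled aShh protein from a stem cell growth factor screen; measures binding of labelled protein to compounds printed on the slide; score merges feature fluorescence at 667 nm with signal-to-noise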
[8] = probe aNog binding to arrayed compounds – biochemical, biotinylated probe, 635/667 nm fluorescence, primary screen (AID 1115); settings: small-molecule microarray, higher = more signal;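 note: probe is biotinylated aNog protein used at 0.15 µg/mL for 1 h at 4 C; z-score combines 667 nm fluorescence of each spot with its signal to noise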
[9] = molecular target: Torsin-1A-interacting protein 1 (Homo sapiens) (UniProt Q5JTV8); assay: compound microarray binding of lysate hLAP1 – cell lysate, small-molecule microarray, COS7 lysate, 635/667 nm fluorescence, primary screen (AID 1116); settings: 635 nm fluorescence, higher = more signal
[10] = molecular target: Alpha-bungarotoxin (Bungarus multicinctus) (UniProt P60615); assay: compounds binding labelled alpha-BTX control protein – biochemical, small-molecule microarray, Alexa647 label, 635/667 nm fluorescence, artefact control for SMM control protein annotation, profiling panel (AID 1117); settings: alpha-BTX-A647 binding fluorescence, higher = more signal
[11] = molecular target: Albumin (Bos taurus) (UniProt P02769); assay: compounds binding labelled BSA control protein – biochemical, small-molecule microarray, Alexa647 label, 635/667 nm fluorescence, artefact control for SMM control protein annotation, profiling panel (AID 1118); settings: BSA-A647 binding, fluorescence 635 nm, higher = more signal;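 note: score merges 667 nm emission intensity and signal-to-noise per printed compound spot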
[12] = probe aXIP binding to arrayed compounds – biochemical, NeuroSMM set, 635/667 nm fluorescence, primary screen (AID 1119); settings: small-molecule microarray, higher = more signal, called active from +8 up or from −8 down;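 note: probe is the protein aXip251-270 applied at 1 µg/mL to compound-printed slides; binding of probe to printed compounds measured as 667 nm fluorescence plus signal to noise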
[13] = probe aNOTCH3 binding on compound microarray – biochemical, small-molecule microarray, 635/667 nm fluorescence, primary screen (AID 1120); settings: higher = more signal;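 note: probe is a biotin-tagged antibody raised against NOTCH3 rather than NOTCH3 protein; score merges spot fluorescence near 667 nm with spot signal to noise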
[14] = probe aNOTCH2 binding on compound microarray – biochemical, small-molecule microarray, 635/667 nm fluorescence, primary screen (AID 1121); settings: higher = more signal;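 note: score merges feature fluorescence read at 667 nm with its signal to noise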
[15] = molecular target: Carbonic anhydrase 2 (Homo sapiens) (UniProt P00918); assay: compounds binding carbonic anhydrase 2 – biochemical, small-molecule microarray, Alexa647-labelled CAII, profiling panel (AID 1122); settings: CAII-A647 binding fluorescence, higher = more signal
[16] = COS7 lysate on small-molecule microarray, probe aHis, 635 nm (AID 1123); settings: COS7 cell lysate, fluorescence, higher = more signal;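 note: z-score combines 667nm fluorescence intensity with signal-to-noise per printed compound spot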
[17] = probe aLAP1 signal on lysate-treated microarray – cell lysate, small-molecule microarray, COS7 lysate, primary screen (AID 1124); settings: probe aLAP1, fluorescence, higher = more signal;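 note: lysate comes from COS7 cells expressing LAP1 and is applied at 0.3 µg/mL; score merges spot fluorescence near 667 nm with signal-to-noise over triplicate slides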
[18] = test system: Sam68 (KHDRBS1); assay: compounds binding KHDRBS1 protein – biochemical, small-molecule microarray, 635 nm fluorescence, primary screen (AID 1125); settings: higher = more signal;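 note: score merges 667 nm channel intensity with signal to noise over triplicate slides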
[19] = test system: Chordin-like protein 2 (CHRDL2); assay: compounds binding chordin-like 2 – biochemical, small-molecule microarray, 635 nm fluorescence, primary screen (AID 1126); settings: fluorescence 635 nm, higher = more signal;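 note: printed compound slides probed with Chrdl2 protein at 4 µg/mL for 1 h at 4 C; score merges 667 nm emission intensity with signal to noise over three replicate slides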
[20] = molecular target: Concanavalin-A (Canavalia ensiformis) (UniProt P02866); assay: compounds binding concanavalin A lectin – biochemical, small-molecule microarray, Alexa647 label, 635 nm, artefact control for SMM control protein annotation, primary screen (AID 1127); settings: ConA-A647 binding fluorescence, higher = more signal;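 note: z combines 667 nm emission intensity with signal-to-noise across three replicate slides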
Sequence of Concanavalin-A (Canavalia ensiformis) (P02866 whole entry, looked up): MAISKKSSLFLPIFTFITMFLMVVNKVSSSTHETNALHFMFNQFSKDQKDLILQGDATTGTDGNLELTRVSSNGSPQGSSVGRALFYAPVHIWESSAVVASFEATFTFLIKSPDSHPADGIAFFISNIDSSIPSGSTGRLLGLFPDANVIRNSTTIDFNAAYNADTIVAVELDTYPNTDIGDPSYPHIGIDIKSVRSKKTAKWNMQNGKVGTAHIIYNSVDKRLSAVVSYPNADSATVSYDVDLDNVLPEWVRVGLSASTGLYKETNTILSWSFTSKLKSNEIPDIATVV

Sequence of Albumin (Bos taurus) (P02769 whole entry, looked up): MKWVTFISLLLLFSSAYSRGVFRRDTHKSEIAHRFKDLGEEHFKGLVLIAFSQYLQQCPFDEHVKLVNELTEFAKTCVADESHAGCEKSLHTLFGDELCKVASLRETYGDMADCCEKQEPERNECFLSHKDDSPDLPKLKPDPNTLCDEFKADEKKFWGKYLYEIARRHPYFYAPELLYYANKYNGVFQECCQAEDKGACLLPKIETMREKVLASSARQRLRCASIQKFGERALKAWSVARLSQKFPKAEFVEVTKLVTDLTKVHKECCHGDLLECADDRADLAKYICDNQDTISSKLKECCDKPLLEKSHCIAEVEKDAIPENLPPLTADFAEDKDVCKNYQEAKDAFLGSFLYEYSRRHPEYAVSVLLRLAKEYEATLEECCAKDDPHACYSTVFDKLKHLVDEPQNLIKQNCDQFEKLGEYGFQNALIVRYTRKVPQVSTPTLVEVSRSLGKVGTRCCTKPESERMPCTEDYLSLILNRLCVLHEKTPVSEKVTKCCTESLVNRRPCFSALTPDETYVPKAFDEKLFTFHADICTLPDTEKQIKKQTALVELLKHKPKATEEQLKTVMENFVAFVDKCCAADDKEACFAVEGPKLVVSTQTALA
Sequence of Alpha-bungarotoxin (Bungarus multicinctus) (P60615 whole entry, looked up): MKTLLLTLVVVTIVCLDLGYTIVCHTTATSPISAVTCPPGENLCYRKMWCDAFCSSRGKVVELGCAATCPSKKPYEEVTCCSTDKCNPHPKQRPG
Sequence of Left-right determination factor 2 (Homo sapiens) (O00292 whole entry, looked up): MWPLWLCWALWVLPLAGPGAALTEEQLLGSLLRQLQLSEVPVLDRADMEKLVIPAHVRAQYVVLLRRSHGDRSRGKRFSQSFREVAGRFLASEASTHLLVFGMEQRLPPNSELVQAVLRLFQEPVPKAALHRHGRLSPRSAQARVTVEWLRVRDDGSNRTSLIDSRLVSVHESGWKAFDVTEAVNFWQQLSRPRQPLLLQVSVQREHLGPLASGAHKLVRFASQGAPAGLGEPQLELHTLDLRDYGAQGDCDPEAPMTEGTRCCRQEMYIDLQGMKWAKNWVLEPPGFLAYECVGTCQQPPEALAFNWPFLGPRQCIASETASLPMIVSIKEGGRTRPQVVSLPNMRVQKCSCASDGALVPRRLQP
Sequence of Torsin-1A-interacting protein 1 (Homo sapiens) (Q5JTV8 whole entry, looked up): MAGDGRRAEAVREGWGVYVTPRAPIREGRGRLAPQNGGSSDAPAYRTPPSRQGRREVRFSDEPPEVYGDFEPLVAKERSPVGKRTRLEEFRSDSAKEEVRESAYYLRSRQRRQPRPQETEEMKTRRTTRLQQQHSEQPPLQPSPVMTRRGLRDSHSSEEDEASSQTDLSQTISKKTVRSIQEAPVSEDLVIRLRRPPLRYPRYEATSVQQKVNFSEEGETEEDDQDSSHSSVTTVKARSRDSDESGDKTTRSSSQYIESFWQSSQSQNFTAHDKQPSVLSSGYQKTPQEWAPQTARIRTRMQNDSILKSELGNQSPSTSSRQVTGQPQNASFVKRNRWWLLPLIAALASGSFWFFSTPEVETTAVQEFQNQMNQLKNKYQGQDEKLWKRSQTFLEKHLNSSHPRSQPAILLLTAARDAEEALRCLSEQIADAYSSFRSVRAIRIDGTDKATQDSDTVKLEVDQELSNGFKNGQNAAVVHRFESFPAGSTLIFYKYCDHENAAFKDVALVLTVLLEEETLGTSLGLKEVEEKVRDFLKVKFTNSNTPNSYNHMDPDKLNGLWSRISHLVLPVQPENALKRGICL

SMILES	composite z-score [1]	z-score [2]	composite z-score [3]	composite z-score [4]	composite z-score [5]	composite z-score [6]	composite z-score [7]	composite z-score [8]	composite z-score [9]	composite z-score [10]	composite z-score [11]	composite Z-score [12]	composite z-score [13]	composite z-score [14]	composite z-score [15]	composite z-score [16]	composite z-score [17]	composite z-score [18]	composite z-score [19]	composite z-score [20]
C[C@@H]1CC[C@@H](C(=O)O)N[C@H]1c1cccc(N2CCOCC2)c1	0.456	0.47	0.436	-0.101	-0.0411	-0.0758	-0.262	-0.324	0.513	0.851	0.262	0.227 (inactive)	0.0624	-0.126	0.295	0.531	-0.581	0.225	0.224	0.305
C=CC[C@@H]1C=C[C@H](ON=C(C)CCN2CCCCc3nc(C)c(C)cc32)[C@@H](CO)O1	0.322	-0.197	1.25	-0.937	-1.72	-0.0276	0.0684	-0.444	0.533	-0.102	0.0868	0.325 (inactive)	-0.0304	-0.14	0.226	0.588	0.155	0.972	1.47	-0.223
C[C@@H]1CC[C@H]2C(=O)OC(Cc3ccccc3)CN2[C@H]1c1ccc(Br)cc1 (stereo not given in full)	0.911	0.161	0.34	-0.241	-0.536	-0.228	-0.0146	0.105	0.781	0.599	0.525	-0.014 (inactive)	-0.0362	-0.198	0.186	0.712	0.509	0.64	0.257	0.494
CC(C)=NOC[C@@H](O)[C@H]1O[C@@H]2OC(C)(C)O[C@@H]2[C@H]1O	0.855	0.674	0.989	0.0985	-0.29	0.163	0.0952	-0.191	0.243	0.154	0.255	0.559 (inactive)	-0.349	-0.273	-0.0402	1.85	0.116	0.968	0.537	0.929
COC(=O)[C@H](C)NC(=O)CCC1CC(OC(=O)NCc2cccc3ccccc23)CC2(CCCC(COC(=O)NCCCN3CCCC3=O)O2)O1 (stereo not given in full)	1.28	-0.0695	0.943	0.895	0.0029	-0.124	-0.455	-0.436	0.919	0.39	0.559	-0.0448 (inactive)	0.0485	-0.132	0.378	0.519	0.0377	1.32	0.131	1.1
CO[C@H]1COC(=O)CC=C[C@@H](C)COC(=O)[C@H]2CCCN2C(=O)CC=C[C@H]1C	-0.858	-0.0849	1.48	-1.05	-1.72	-0.0721	0.684	-0.542	1.03	-1.25	-0.893	0.297 (inactive)	-0.122	-0.166	-0.516	-0.916	0.449	0.536	1.19	-0.923
